Screening data as filed in PubChem BioAssay.
Rows were chosen to be rich in hits. Some 19% of all compounds tested hit in one or more screens of this group.
IL1B secr inh – blocks inflammasome-driven IL-1 beta release; THP-1 LPS/ATP IL-1B secretion, AlphaLISA, 16 h; active compounds read low; activity change, % at 57.5 µM; 360,000 tested, 4.7% active; AID 743279; in the data active = activity change below about -50%; inconclusive = mostly about -30% to -49%
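THP-1 cells pretreated 1 hr with compounds (up to 57.5 uM final), then stimulated with LPS (250 ng/mL final) plus ATP (1.25 mM final); secreted IL-1B measured by AlphaLISA after 16 hr, decreased signal indicating inhibition.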
HT1080-NT tox – kills 2HG-producing HT-1080-NT fibrosarcoma cells | HT-1080-NT fibrosarcoma viability, CellTiter-Glo ATP luminescence, 48 h | Potency, µM (series often up to 46.1 µM), most hits filed as cytotoxic | 360,000 tested, 1.6% active | AID 686970;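 also: NT is the 2HG producing partner of a matched IDH1 knockdown line; nearly all actives have a fitted effect of over 55% in size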
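Toxicity toward the 2HG-producing NT line was scored as %Activity, normalised to DMSO and no-cell wells, from CellTiter-Glo luminescence after 48 hours' treatment.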
TDP1 cell noCPT – qHTS for Inhibitors of human tyrosyl-DNA phosphodiesterase 1 (TDP1): qHTS in cells in absence of CPT | DT40 Tdp1-/- hTDP1 cells, no CPT, ATP luminescence, 48 h | 420,000 tested, 15% active | Potency, µM (series often up to 46.2 µM), hits mostly inhibitors; also: nearly all actives have a fitted effect of over 55% in size
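Chicken DT40 Tdp1-/- cells complemented with human TDP1, screened without camptothecin (DMSO vehicle only), 400 cells/well. Compounds pin-transferred, cells incubated at 37 °C for at least 48 hr. Growth read as ATP-dependent luminescence (CellTiter-Glo, 30 min at RT).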
DT40 TDP1 CPT – DT40-hTDP1 cell growth loss with CPT. 420,000 tested, 12% active. Potency, µM (top dose mostly 46.2 µM), hits mostly inhibitors. AID 686979. chicken DT40 Tdp1-/-;hTDP1 cells + 20 nM CPT, ATP luminescence, 48 h; also: nearly all actives have a fitted effect of over 55% in size
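Chicken DT40 Tdp1-/- cells stably complemented with human TDP1 were seeded at 400 cells/well in medium containing 20 nM camptothecin, exposed to pin-transferred compounds, and grown at 37 °C for at least 48 hr. Viability was read as ATP luminescence.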
HT1080 IDH1KD tx – HT-1080 IDH1 knockdown cell toxicity (counter line). HT-1080 IDH1 knockdown viability, ATP luminescence, 48 h. Potency, µM (top dose mostly 46.1 µM), actives largely listed as cytotoxic. 360,000 tested, 2% active
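After a 2 h attachment period, IDH1KD HT-1080 cells took pin-transferred compound for 48 h at 37 °C; ATP-based luminescence after 10 min room-temperature reagent incubation reported viability.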
Hits are given with their value; i = inactive; ? = inconclusive; nt = no result shown; [ ] = dose if it differs, or a comment. Unless noted, calls follow the shape of the dose curve; as a rule, active = well fitted curve in the direction sought with a large enough effect; inconclusive = small, poorly fitted or top-dose-only effect, or another doubt; inactive = no such curve, though single readings can be large; an effect the other way counts as inactive or inconclusive.

SMILES	IL1B secr inh	HT1080-NT tox	TDP1 cell noCPT	DT40 TDP1 CPT	HT1080 IDH1KD tx
Cc1c(C(=O)N2CCN(Cc3ccc4c(c3)OCO4)CC2)sc2ncnc(N3CCN(c4ccccc4)CC3)c12	i	i	4.6µM	?	?
c1ccc(-c2ccc(-c3csnn3)cc2)cc1	i	i	i	i	i[9.24 µM]
CC(=O)Nc1cc(-c2ccc(N3CCN(C)CC3)cc2)cn2c(-c3cccc(C(C)=O)c3)cnc12	i	i	?	?	i
Cc1cc(C(=O)COC(=O)c2ccc(O)cc2O)c(C)n1-c1ccccc1	-81	i	21µM	21µM	i
COc1cccc(Nc2nc(-c3cccnc3)cs2)c1	i	i	?	?	i
O=[N+]([O-])c1ccc(NN=Cc2ccc(O)cc2O)nc1	i	?	5.8µM	3.3µM	3.3µM
COc1ccc(S(=O)(=O)N2CCN(c3ccc(F)cc3)CC2)cc1C(=O)N1CCOCC1	i	i	i	i	i
COc1ccc(CNC(=O)C2CCCN(S(=O)(=O)c3cnc[nH]3)C2)cc1 (stereo not given)	i	i	i	i	i
C=CCOc1ccc(C=CC(=O)c2c(O)c(OC)c(OC)c(OC)c2OC)cc1	-102.2	i	16.4µM	16.4µM	i
CCOC(=O)N/N=C/c1cn(CCCOc2ccccc2)c2ccccc12	i	i	?	?	i
COc1ccc(C(CC(=O)N2CCN(c3ccccc3)CC2)c2c(OC)cc(OC)c3ccc(=O)oc23)cc1 (stereo not given)	i	i	?	21µM	i
O=C(CCC1CCCN(C(=O)CCCc2ccccc2)C1)N1CCN(c2ccccn2)CC1 (stereo not given)	i	i	?	21µM	i
O=C(N/N=C/c1ccc([N+](=O)[O-])cc1)c1cc(C2CC2)nc2ccccc12	i	25.9µM	7.31µM	9.2µM	23.1µM
O=[N+]([O-])c1ccc(N/N=C/c2ccccc2O)cc1	i	i	8.2µM	13µM	?
O=c1[nH][nH]c(=O)c(Cl)c1Cl	i	i	i	i	i
CCC(c1nnnn1C(C)(C)CC)N(CCCO)Cc1cc2cccc(C)c2[nH]c1=O (stereo not given)	i	i	i	i	i
COc1ccc(OC)c(NC(=O)Nc2ccc(O)c3ccccc23)c1	i	?	4.6µM	2.6µM	?
O=C(Nc1ncc(Cc2cccc(C(F)(F)F)c2)s1)c1ccc(-c2cccc([N+](=O)[O-])c2)o1	i	?	?	14.6µM	?
COc1ccc(C2/C=C\CN(C(=O)CC(C)(C)C)CC(=O)N2Cc2ccc(F)cc2)cc1 (stereo not given)	i	i	?	?	i
Cc1cc(C)cc(NC(=O)C[n+]2ccccc2)c1	i	i	i	i	i
COCCCNC(=O)C1CCN(c2cc(C)nc3c(-c4ccc(OC)c(OC)c4)c(C)nn23)CC1	nt	nt	16µM	i	nt
CNC(=S)N/N=C/c1ccc(N(C)C)cc1	i	i	?	i	i
CC(=O)c1ccc2oc3ccccc3c(=O)c2c1	?	i	i	i	i
COc1ccc(N2CCN(C(=O)CSc3nnc4c(C)cc5c(C)cc(C)cc5n34)CC2)cc1	?	i	23.1µM	?	i
CC1CCCC(NC(=O)C2CCCN2S(=O)(=O)c2cccc3nsnc23)C1C (stereo not given)	i	i	14.6µM	?	i
SMILES	IL1B secr inh	HT1080-NT tox	TDP1 cell noCPT	DT40 TDP1 CPT	HT1080 IDH1KD tx
COc1ccc(-c2csc3ncnc(N4CCN(S(=O)(=O)c5cccs5)CC4)c23)cc1	i	i	?	?	i
CSc1ccc(C(=O)/C=C/c2ccc(N)cc2)cc1	-99.4	?	?	i	?
CC1=C(C(=O)N2CCOCC2)CC(CC(=O)NCCc2ccccn2)C(=O)N1Cc1ccccc1 (stereo not given)	i	i	i	i	i
CCCNC(=O)CCc1c(C)nc2nc(C)nn2c1C	i	i	i	i	i
FC(F)(F)c1cccc(N2CCN(c3ncnc4c3nc3n4CCCC3)CC2)c1	nt	nt	9.2µM	9.2µM	nt
COC(=O)C1C(c2ccc(OC)cc2)C(C(=O)OC)S(=O)(=O)C(CCN2CCCCC2)S1(=O)=O (stereo not given)	i	i	i	i	i
CCn1ncc(/C=C/C(=O)Nc2c(C)nn(Cc3ccc(Cl)cc3Cl)c2C)c1C	?	?	15µM	15µM	?
CCNC(=O)/C(C#N)=C/c1c(N2CCN(c3ccccc3)CC2)nc2c(C)cccn2c1=O	i	i	?	?	i
Cc1ccc(NC(=O)c2cccc3cccnc23)cc1	i	i	18.4µM	?	i
COc1ccccc1CCC(=O)Nc1cc(S(=O)(=O)N2CCCCC2)ccc1N1CCN(C)CC1	?	i	21µM	?	i
COc1ccc(/C=N/N=C2/NC(=O)C(c3ccccc3)(c3ccccc3)S2)cc1	i	i	?	?	?
COC(=O)c1cc(NC2(c3ccccc3)C(=O)c3ccccc3C2=O)cc(C(=O)OC)c1	nt	nt	i	i	nt
Cc1csc2sc(-c3ccnc(SCC(=O)NCc4ccccc4)n3)c(C)c12	i	3.3µM	0.73µM	0.73µM	2.3µM
CC1CC(=O)N(CC(=O)Nc2ccccc2F)c2ccccc2S1(=O)=O (stereo not given)	i	i	i	i	i
COc1cccc(OCC(O)CN2CCC(CN3C(=O)c4cccc5cccc(c45)C3=O)CC2)c1 (stereo not given)	-97	18µM	7.3µM	8.2µM	23µM
COc1ccc2cc(C(c3nnnn3C3CCCC3)N3CCOCC3)c3nnnn3c2c1 (stereo not given)	i	i	i	i	i
Cc1ccc(Nc2nc(C)c(NC(=O)c3ccc(C)cc3)c(Nc3ccc(C)cc3)n2)cc1	nt	nt	4.6µM	6.5µM	nt
CN(CC/C=C1/c2ccccc2CSc2ccccc21)CCCO	-57.7	i	?	?	i
COc1cccc(CN2C(=O)CCC2(C)C(=O)NCCc2ccc(OC)c(OC)c2)c1 (stereo not given)	i	i	i	i	i
Cc1cccc(CCN(C(=O)c2csnn2)C(C(=O)NC2CCCC2)c2ccco2)c1 (stereo not given)	-85.4	i	16.4µM	14.6µM	i
Cc1ccc(OCC(=O)NN2C(=O)c3ccccc3C2=O)cc1	i	i	i	i	i
CCc1ccc(C(=O)c2cn(CC(=O)Nc3cccc(OC)c3)c3cc4c(cc3c2=O)OCO4)cc1	nt	nt	?	i	nt
CCC(=O)c1ccc(OCCn2cnc3ccccc32)cc1	i	i	?	i	i
Cc1nc2cc(-c3ccccc3)nn2c(C)c1CCC(=O)NCc1cccc(Cl)c1	nt	nt	?	26µM	nt
O=C(CSc1nnnn1-c1ccccc1)CSc1nnnn1-c1ccccc1	i	i	?	?	i
COc1ccc(N=C2C(=Nc3ccc(OC)cc3)N(c3ccc(N(C)C)cc3)C(=S)N2c2ccc(OC)cc2)cc1	i	?	1.03µM	0.651µM	?
